# Assay outcomes: PubChem BioAssay, The Scripps Research Institute Molecular Screening Center
# An excerpt weighted towards active compounds, which were near 2% of everything screened.
# PME-1 inh: blocks human protein phosphatase methylesterase 1 | 0.53% of 320,000 active | recombinant PME-1, FP-Rh probe fluorescence polarization | inhibition, % at 5.9 µM | Q9Y570;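 active = inhibition above the campaign mean of all compounds plus 3 SD, cut at about 26% in these data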;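 also: competitive labeling of PME-1 active site by serine hydrolase directed probe; 0% = PME-1 with DMSO and 100% = wells lacking PME-1 enzyme; inhibitors block probe labeling so polarization falls and inhibition rises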
# GSTO1 counter: blocks human GSTO1 in RBBP9 counter-screen; P78417; 1.1% of 300,000 active; recombinant GSTO1, activity-based probe fluorescence polarization; AID 1974; inhibition, % at 5.96 µM;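 active = inhibition above the campaign mean inhibition plus 3 SD, cut at about 35% in these data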;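 also: 0% = GSTO1-1 with DMSO and 100% = wells lacking GSTO1-1 enzyme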
# LYPLA2 inh: LYPLA2 (human) inhibition in PME1 counter-screen; 0.38% of 320,000 active; recombinant LYPLA2, FP-Rh probe fluorescence polarization; inhibition, % at 5.9 µM;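 active = inhibition above the screen-wide mean plus 3 SD, limit set per campaign, cut at about 26% in these data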;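 also: 0% = LYPLA2 with DMSO and 100% = wells lacking LYPLA2 enzyme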
# LYPLA1 counter: LYPLA1 (human) inhibition in PME1 counter-screen | recombinant LYPLA1, FP-Rh probe fluorescence polarization | AID 2174 | 0.16% of 320,000 active | O75608 | inhibition, % at 5.9 µM;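 active = inhibition above the mean of all tested compounds plus 3 SD, set per campaign, cut at about 14% in these data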;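 also: inhibitors block serine hydrolase probe labeling of LYPLA1 so polarization falls; 0% = enzyme with DMSO and 100% = wells lacking LYPLA1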
# Fam108B inh: counter-screen for RBBP9 inhibitors: inhibitors of mouse Fam108B | inhibition, % at 9.51 µM | recombinant Fam108B, FP-Rh probe fluorescence polarization | 0.33% of 300,000 active;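 active = inhibition above the screen mean inhibition plus 3 SD, computed separately per campaign, cut at about 18% in these data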;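 also: inhibitors lower polarization as less probe binds the enzyme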
# PREPL inhibitor: inhibitors of human prolyl oligopeptidase-like enzyme PREPL; recombinant PREPL, fluorescence polarization activity-based probe; inhibition, % at 5.96 µM; 0.68% of 320,000 active; in the data active = inhibition above about 43%;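 also: 0% = enzyme with DMSO and 100% = wells lacking enzyme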
# Target sequence (Q4J6C6 whole entry, looked up): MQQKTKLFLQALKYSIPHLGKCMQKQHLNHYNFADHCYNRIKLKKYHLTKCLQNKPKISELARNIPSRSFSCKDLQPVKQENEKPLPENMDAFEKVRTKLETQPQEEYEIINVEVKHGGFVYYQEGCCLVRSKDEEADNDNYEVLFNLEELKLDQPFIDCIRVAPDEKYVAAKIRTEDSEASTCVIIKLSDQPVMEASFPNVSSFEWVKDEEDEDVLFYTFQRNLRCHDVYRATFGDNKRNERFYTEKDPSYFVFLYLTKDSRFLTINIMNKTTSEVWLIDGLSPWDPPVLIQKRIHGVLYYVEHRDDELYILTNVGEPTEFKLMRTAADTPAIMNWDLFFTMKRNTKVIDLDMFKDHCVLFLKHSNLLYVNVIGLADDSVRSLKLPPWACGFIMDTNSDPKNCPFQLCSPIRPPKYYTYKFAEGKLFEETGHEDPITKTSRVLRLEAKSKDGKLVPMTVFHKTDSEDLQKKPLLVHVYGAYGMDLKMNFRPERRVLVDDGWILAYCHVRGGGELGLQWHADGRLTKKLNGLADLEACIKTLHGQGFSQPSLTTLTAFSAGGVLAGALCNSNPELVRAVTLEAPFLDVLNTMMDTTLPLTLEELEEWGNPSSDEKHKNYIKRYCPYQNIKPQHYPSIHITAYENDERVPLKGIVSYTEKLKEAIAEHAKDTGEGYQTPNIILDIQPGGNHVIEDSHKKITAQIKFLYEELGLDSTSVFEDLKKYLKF
# LYPLA2 conf: counter-screen for PME1 inhibitors: confirmation of human LYPLA2 inhibitors; 72% of 1,100 active; shares compounds with LYPLA2 inh; recombinant LYPLA2, FP-Rh probe fluorescence polarization; inhibition, % at 5.9 µM;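 active = mean inhibition across replicates above the hit cutoff set in the primary screen, cut at about 26% in these data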;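 also: blocked labeling of the enzyme by serine hydrolase FP-Rh probe lowers polarization; 0% = enzyme with DMSO and 100% = wells lacking LYPLA2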
# LYPLA2 gel ABPP: blocks human acyl-protein thioesterase 2 in gel ABPP; shares compounds with LYPLA2 inh; rhLYPLA2 in mouse brain proteome, gel ABPP FP-Rh; AID 652029; inhibition, % at 20 µM; 30% of 150 active;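 active = inhibition of LYPLA2 enzyme probe labeling above about 50%, limit read from the data; inactive = inhibition below that limit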;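 also: loss of FP-Rh probe labeling of the LYPLA2 gel band measured as band density; 0% = DMSO only control band and 100% = blank gel background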
# Active calls of the source: *; . = no result shown.
SMILES,PME-1 inh,GSTO1 counter,LYPLA2 inh,LYPLA1 counter,Fam108B inh,PREPL inhibitor,LYPLA2 conf,others
COc1ccc(N2CCN(C(=O)CSc3nc4[nH]ncc4c(=O)n3-c3cccc4ccccc34)CC2)cc1,1,13,34*,2,4,0,30*,
O=C(c1ccc(N2CCCC2=O)cc1)N1CCN(c2ccc(Cl)cc2)CC1,2,3,53*,0,-3,8,55*,LYPLA2 gel ABPP=40
Cc1cccnc1NC(=S)Nc1ccc(Br)cc1Cl,-2,4,-4,-2,-8,-1,.,
COc1ccc(C(=O)Nc2ccc(N3CCN(C(=O)c4cccs4)CC3)cc2)cc1Br,3,-10,29*,4,1,31,27*,
Cc1occc1C(=O)N1CCCC(N2CCN(c3cccc(C(F)(F)F)c3)CC2)C1 (centres undefined),0,4,28*,0,-3,9,28*,
O=C(Nc1ccc(N2CCN(C(=O)c3ccc(Cl)cc3)CC2)cc1)c1ccc2c(c1)OCCO2,7,-2,58*,4,1,36,63*,LYPLA2 gel ABPP=24
COc1ccc(CCNC(=O)COc2ccc(-c3ccccc3)cc2)cc1OC,-1,1,30*,0,7,-7,31*,
Cc1ccc(C(=O)N2CCC(C(=O)Nc3cccc([N+](=O)[O-])c3)CC2)cc1,0,0,32*,6,2,11,17,
O=C(c1ccc(Cn2c(=O)[nH]c3ccccc3c2=O)cc1)N1CCN(c2ccccc2)CC1,-4,1,35*,8,-2,-74,28*,
O=C(O)c1cc(NC(=O)c2ccc3c(c2)C(=O)N(Cc2cccnc2)C3=O)cc(C(=O)O)c1,0,-2,-5,-1,-2,0,.,
COc1ccc(S(=O)(=O)NCc2ccc(C(=O)N3CCN(Cc4ccccc4)CC3)cc2)cc1,5,2,68*,3,1,7,59*,LYPLA2 gel ABPP=38
c1ccc(C[n+]2cccc(-c3ccccc3)c2)cc1,-2,-1,5,1,0,3,.,
O=C(Nc1ccc2oc(-c3ccncc3)nc2c1)c1ccc2c(c1)OCCO2,-9,7,28*,9,-10,19,24,
Cc1ccc(Cl)cc1N1CCN(C(=O)CCCn2c(=O)c3cccn3c3cccnc32)CC1,3,1,38*,7,-10,-25,34*,
CC(=O)OC(C)=O,5,.,-5,2,.,5,.,
O=C(Nc1ccc(N2CCN(C(=O)c3ccc(Cl)cc3)CC2)cc1)c1cccs1,5,4,29*,-1,0,10,27*,
CCCCOc1ccc(C(=O)Oc2cc(C)[nH]c(=O)c2[N+](=O)[O-])cc1,-2,0,6,3,-6,-3,.,
COc1cc(NC(=O)CN2C(=O)NC(C)(c3ccccc3)C2=O)c(C)cc1[N+](=O)[O-] (centres undefined),-1,7,5,6,7,-1,.,
CC(=O)N1CCN(c2ccc(NCc3ccccc3)cc2)CC1,3,18,5,-2,-3,38,.,
CN1CCN(C(CNC(=O)C(=O)Nc2ccc3c(c2)OCCO3)c2ccc(F)cc2)CC1 (centres undefined),-1,1,6,3,0,-1,.,
O=C(CCc1ccccc1F)N1CCN(c2ccc(C(F)(F)F)cn2)CC1,2,-2,25,1,-1,-21,.,
CN(Cc1ccc(C(F)(F)F)cc1)C(=O)c1ccc(Oc2ccccc2)cc1,0,-5,29*,11,0,4,24,
CNC(=S)Nc1ccc(N2CCN(c3ccc(C(F)(F)F)cn3)CC2)nc1,2,-6,54*,8,1,20,65*,LYPLA2 gel ABPP=19
CCCCC1CCC(c2nc(-c3ccccn3)no2)CC1 (centres undefined),-7,7,29*,8,2,-12,38*,
COc1ccccc1NC(=O)CCn1c(=O)c2cccn2c2ccccc21,2,7,26*,-2,1,-1,-5,
SMILES,PME-1 inh,GSTO1 counter,LYPLA2 inh,LYPLA1 counter,Fam108B inh,PREPL inhibitor,LYPLA2 conf,others
CC(C)c1nc2cc(C(=O)N(C)Cc3ccc(F)cc3)ccc2o1,1,1,4,4,-5,-4,.,
Cc1ccc(NC2CCCN(C(=O)Cc3nonc3C)C2)cc1C (centres undefined),-6,0,-4,2,3,20,.,
CCCCCN1CC(=O)N2Cc3[nH]c4ccccc4c3C[C@H]2C1=O,-2,-1,56*,-1,-5,16,56*,LYPLA2 gel ABPP=38
COc1ccc(N2CCc3c(C)nc4c(OC)cccc4c32)cc1,2,-1,-5,-1,-1,32,.,
CCCCC(O)(CCCC)C(=O)NN(C(=O)c1cccnc1Cl)c1ccccc1,-1,6,2,0,0,-4,.,
O=C1C2CCCN2C(=O)N1CCCCN1CCN(c2cccc(Cl)c2)CC1 (centres undefined),-2,0,39*,1,1,21,36*,
O=C(NCC(=O)N1CCN(C/C=C/c2ccccc2)CC1)c1ccc(OC(F)F)cc1,-1,.,35*,1,.,23,32*,
Cc1ccccc1NC(=O)Cn1c([N+](=O)[O-])cnc1C,-2,8,18,4,6,15,.,
O=C(NCCNc1ccc([N+](=O)[O-])cc1C(F)(F)F)c1ccccc1F,-5,2,27*,-7,-6,3,26,
OCCn1c(-c2ccc(F)cc2)csc1=Nc1ccccc1,-6,0,-6,1,-4,-13,.,
NS(=O)(=O)c1ccc(CCNC(=O)CSCC(=O)Nc2ccc(Cl)cc2)cc1,5,.,-4,-4,.,-7,.,
C=C(C)Cn1c(SCC)nc2ccccc2c1=O,-6,12,-1,-2,3,-13,.,
COc1cccc(S(=O)(=O)NCc2ccc(C(=O)N3CCN(Cc4ccccc4)CC3)cc2)c1,3,-1,43*,2,4,8,49*,
CC1CCN(C(=O)Cn2cnc3c2c(=O)n(C)c(=O)n3C)c2ccccc2S1 (centres undefined),-3,7,3,-1,-3,-10,.,
O=C1/C(=C/c2ccc(Cl)cc2)SC(=S)N1CCC(=O)N1CCCCC1CCO (centres undefined),-3,16,-2,1,-1,27,.,
O=C(Nc1ccn(C2CC(OC(=O)c3ccccc3)C(CO)O2)c(=O)n1)c1ccccc1 (centres undefined),-3,-2,26*,-3,1,-5,10,
O=C1N=C(N2CCN(c3ccccc3)CC2)S/C1=C/c1cccs1,6,6,34*,3,-1,29,38*,
